# TGFb SMAD3 inh = blocks TGF-b signaling. HepG2 CAGA-GFP TGF-b/SMAD3 reporter, GFP fluorescence, 18 h; TGF-beta stimulated, 500 pg/mL final. Potency, µM (series often up to 46.1 µM), without a hit: top-dose activity, negative = inhibition, actives largely listed as inhibitors. hit rate 1.2% among 410,000; further: on the % scale 0 is the no-effect control and ±100 the full control effect; nearly all actives have a fitted effect of over 65% in size
#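 First, reporter cells (HEPG2 CAGA-GFP) rested 2 h at 37 degrees C. Next, compounds were pinned in and TGF-beta added to 500 pg/mL final. After 18 h, GFP was imaged per cell and summed per well.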
# S2 tox = viability counter-screen for ATXN expression inhibitors. hit rate 0.49% among 400,000. Potency, µM (highest dose often 56.7 µM), actives largely listed as cytotoxic. S2 cells (HEK-293 line with an ATXN2-luciferase reporter) viability, CellTiter-Fluor protease fluorescence, 24 h; further: nearly all actives have a fitted effect of over 40% in size
# ATXN2 expr inh = ATXN2 expression inhibition; HEK-293 ATXN2-luciferase reporter, luminescence, 24 h; Potency, µM (top dose mostly 57 µM), for the others: top-dose activity change, negative = inhibition, hits mostly inhibitors; hit rate 0.72% among 360,000; further: on the % scale 0 is the no-effect control and ±100 the full control effect; nearly all actives have a fitted effect of over 55% in size
#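 ATXN2-luciferase reporter cells (luciferase flanked by upstream and downstream ATXN2 gene portions) were treated 24 h at 37 °C with compounds at up to 57 uM. SteadyGlo luminescence gave expression; GF-AFC fluorescence gave viability.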
# HepG2 tox = kills HepG2 cells in TGF-b inhibitor counter-screen | HepG2 CAGA-GFP viability, ATP luminescence, 18 h | Potency, µM (titrated, usually from 46.1 µM), for inactives: at the highest dose activity change, negative = cytotoxicity, hits mostly cytotoxic | hit rate 0.76% among 410,000 | AID 588856
#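 HepG2 CAGA-GFP cells (1000/well, DMEM with 1% FBS) received compound, then TGF-beta at 500 pg/mL final, and were incubated 18 hours at 37 degrees C. Viability was read by CellTiter-Glo luminescence. Media-only wells were set as complete cell-killing and DMSO as no toxicity.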
# HT1080-NT tox = kills 2HG-producing HT-1080-NT fibrosarcoma cells; AID 686970; hit rate 1.6% among 360,000; Potency, µM (series often up to 46.1 µM), without a hit: at the top dose activity, negative = less viability, hits mostly cytotoxic; HT-1080-NT fibrosarcoma viability, CellTiter-Glo ATP luminescence, 48 h;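 further: NT is the 2HG producing partner of a matched IDH1 knockdown line; 0% = DMSO-treated cells and -100% = media-only wells without cells; nearly all actives have a fitted effect of over 55% in size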
#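 HT-1080-NT; 750 cells/well; 5% FBS RPMI; 48 h compound, 37 degrees C; CellTiter-Glo luminescence; curve fitting and curve-class assignment.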
# HT1080 IDH1KD tx = kills HT-1080 cells with IDH1 knockdown; HT-1080 IDH1 knockdown viability, ATP luminescence, 48 h; Potency, µM (highest dose often 46.1 µM), for inactives: at the highest dose activity, negative = toxicity, hits mostly cytotoxic; hit rate 2% among 360,000; AID 686971;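 further: 0% = DMSO wells and -100% = cell-free medium wells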
#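 HT-1080-IDH1KD cells (IDH1 knocked down), 750/well in RPMI with 5% FBS, treated with compound 48 h at 37 degrees C. Viability by CellTiter-Glo luminescence, normalised to DMSO and no-cell wells; concentration-response curves classed.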
# The depositor's hits bear a star; i = inactive; ? = inconclusive; / = not tested or not shown. The list is not random: actives were taken first. Their share in the collection is about 3.8%. The call rests on the fitted dose curve; in most records, active means well fitted curve in the direction sought with a large enough effect; inconclusive means small, poorly fitted or top-dose-only effect, or another doubt; inactive means no such curve, though single readings can be large; an effect the other way counts as inactive or inconclusive. Potency means the concentration at half of the fitted maximal effect.
SMILES,TGFb SMAD3 inh,S2 tox,ATXN2 expr inh,HepG2 tox,HT1080-NT tox,HT1080 IDH1KD tx
COc1cc(/C=N/NC(=S)NC2CC3CC2C2C=CCC32)ccc1O (stereo not given),?,?,-13.9%,-47.6%,18.4µM*,?
COc1c(O[C@@H]2O[C@H](CO)[C@@H](O)[C@H](O)[C@H]2O)cc2c(c1OC)-c1ccc(SC)c(=O)cc1C(NC(C)=O)CC2 (stereo not given in full),-0.7%,i,15.3%,-3.0%,?,?
NS(=O)(=O)c1ccc(N=Nc2c[nH]c(=O)c(O)c2)cc1,4.2%,17.8µM*,3.8%,-4.4%,-15.6%,-4.0%
CC(C)CC(=O)Nc1c(C(=O)N2CCN(c3ccccc3F)CC2)oc2ccccc12,-3.0%,/,/,7.2%,/,/
Clc1ccc(N=c2ssnc2Cl)cc1,14.1µM*,?,-30.4%,-36.1%,-13.4%,-18.1%
CCN(CC)CCCNC(=O)c1ccc2c(c1)N(Cc1c(F)cccc1Cl)C(=O)c1ccccc1S2,10µM*,i,20µM*,11.2µM*,/,/
Cc1cc(C)c(S(=O)(=O)/N=C2/C=C(Sc3ncn[nH]3)C(=O)c3ccccc32)cc1C,0.891µM*,22.4µM*,14.1µM*,1.78µM*,2.91µM*,4.61µM*
Cn1cc(/C=C/c2ccnc3ccccc23)c2ccccc21,?,/,/,-59.0%,/,/
C[C@@]12CC(=O)NC1N(C(=O)c1cccc(C(F)(F)F)c1)C(c1ccccc1OC(=O)c1cccc(C(F)(F)F)c1)C2 (stereo not given in full),12.6µM*,?,-7.7%,-40.1%,-10.7%,-11.9%
C(=NNc1ccc2ccccc2n1)c1ccccn1,?,2µM*,-78.3%,-36.7%,18.4µM*,7.31µM*
CCOc1ccc(-c2oc3ccc(C)cc3c(=O)c2O)cc1,?,/,22.8%,-2.3%,/,/
Cc1cnc(C)c(-c2cc(F)cc3c2OC(CNC(=O)Cc2c(C)noc2C)C3)n1 (stereo not given),/,i,/,/,/,/
Cc1ccc(/C=C/c2onc(C)c2S(=O)(=O)N2CCC(C(=O)N3CCCCC3)CC2)cc1,-10.9%,?,-8.0%,-19.4%,-6.3%,-4.7%
COC(=O)C1=C(C)N(CC2CC2)C(=NCc2cccc(C(F)(F)F)c2)N[C@H]1c1ccccc1,-12.8%,?,?,-50.6%,-19.5%,-6.6%
CN(C)CCCNc1cc(O)c2ncccc2c1,?,?,20µM*,7.08µM*,/,/
Cc1ccc(C2=NN(C(=O)CSc3nccn3C)C(c3ccco3)C2)cc1 (stereo not given),-11.4%,i,-10.1%,-0.8%,18.4µM*,14.6µM*
Cc1cccc(NC(=O)c2ccc3snnc3c2)c1C,2.0%,i,15.4%,-8.4%,/,/
Cc1ccc(C)c(N2CCN(C(=O)c3ccc4nsnc4c3)CC2)c1,-24.4%,i,-34.5%,-18.6%,8.2µM*,9.2µM*
O=[N+]([O-])c1ccccc1/C=C/c1ccnc2ccccc12,-1.3%,/,/,-26.3%,/,/
C[n+]1ccnc2cc(Cl)ccc21,1.12µM*,/,/,1.41µM*,/,/
Cc1ccc2nc(-c3ccco3)c(CC(C)(C)C)n2c1,?,20µM*,?,-29.5%,-1.6%,8.4%
Cc1ccccc1CN(C)CCS(=O)(=O)c1cc(Cl)ccc1Cl,?,i,1.4%,6.5%,16.4µM*,13µM*
COc1cc(=O)n2c(c1C(=O)NC(C)c1ccco1)CCN(C(=O)c1cccc(C)c1C)CC2 (stereo not given),/,i,/,/,/,/
CC1CCN(C2=C(NS(=O)(=O)c3ccccc3)C(=O)c3ccccc3C2=O)CC1,?,?,-7.3%,-39.2%,-26.8%,?
Cc1nn(C)c2ncc(C(=O)c3cc(F)ccc3O)cc12,?,i,5.7%,-11.3%,-2.2%,-8.5%
SMILES,TGFb SMAD3 inh,S2 tox,ATXN2 expr inh,HepG2 tox,HT1080-NT tox,HT1080 IDH1KD tx
O=C(NCCc1ccccc1Cl)c1ccc(Cn2c(=O)c3cccn3c3cccnc32)cc1,?,/,/,10µM*,/,/
Cc1cccc(-c2cc3nc(C)cc(NCCCn4ccnc4)n3n2)c1,-11.8%,?,-7.1%,-36.4%,?,?
Cc1ccc(NC(=O)c2cc(Cl)nc3ccccc23)cc1,-5.3%,/,/,-0.5%,15.0%,2.7%
Cc1cccc(NC(=O)CSCC(=O)Nc2cc(Cl)ccc2N2CCN(C)CC2)c1,?,i,-28.3%,-24.4%,14.6µM*,14.6µM*
CCCSCCCNC(=O)C1CCCN(C(=O)c2cnn(-c3ccccc3)c2-n2cccc2)C1 (stereo not given),15.8µM*,i,-12.4%,-22.5%,/,/
Cc1ccc(Cl)cc1N1CCN(C(=O)c2cccn2-c2nnc(N3CCCC3)s2)CC1,?,/,/,-34.8%,/,/
O=C(NCc1cccnc1)c1ccc(NC(=O)c2ccc([N+](=O)[O-])cc2)cc1,-15.0%,i,-22.5%,-4.3%,?,14.6µM*
NC(=O)c1c(NC(=O)c2ccc([N+](=O)[O-])o2)sc2c1CCCC2,?,i,-15.1%,-25.5%,?,?
COc1cc(/C=N/Nc2nn3cnnc3c3ccccc23)ccc1O,1.4%,i,15.3%,-33.2%,?,5.62µM*
COc1ccc2c(c1)c(N1CCCC1=O)c(C(=O)Nc1cc(C)c(Cl)cc1OC)n2C,8.1%,i,2.4%,4.5%,/,/
COC(=O)C1N2C(=O)N(C)[C@H](C(=O)OC)[C@H]2SC1(C)C (stereo not given in full),-2.0%,/,/,3.2%,/,/
Cc1ccc(S(=O)(=O)N(C)C[C@@H]2Oc3ccc(NC(=O)CCC(F)(F)F)cc3CC(=O)N([C@@H](C)CO)C[C@@H]2C)cc1,?,i,-14.3%,-0.9%,2.06µM*,4.61µM*
Cc1cc(C)cc(-n2nnc(-c3nc(-c4ccccc4F)no3)c2C)c1,27.3%,/,/,4.9%,/,/
Cc1ccc(NC(=O)CSc2nc(C)c(Cc3ccccc3)c(=O)[nH]2)cc1C,8.91µM*,i,-16.9%,-21.1%,1.2%,6.0%
CCCN(CCC)c1nc(-c2ccccn2)nc2ccccc12,?,?,?,-54.1%,?,9.2µM*
Cc1nn2c(-c3cccc(NC(=O)c4ccc(Cl)cc4)c3)nnc2c2ccccc12,-18.8%,/,/,-8.1%,/,/
Cc1cc(C)c(S(=O)(=O)NCCc2cc3ccc(C)cc3[nH]c2=O)c(C)c1,?,i,-1.7%,-18.7%,/,/
